# HCV inhibitor = blocks hepatitis C virus; 340,000 compounds, 3.4% hits; Huh7.5.1 HCVcc-Cre infection, luciferase reporter, 44 h; AID 651820; Potency, µM (titrated, usually from 41.8 µM), for the others: top-dose activity change, negative = inhibition, most hits filed as inhibitors; note: potency is the fitted concentration of half-maximal effect; % is set by controls: 0 for no effect and ±100 for the full control effect
#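 A cell-based infection assay in which seeded cells (1,000 per well) receive test compound after 4 h, are inoculated with HCVcc-Cre at approximately 0.5 moi, and are incubated 44 h before luminescence detection.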
# Cycloheximide cs = counter-screen hit for Shiga toxin inhibitors, cycloheximide; cell reporter, cycloheximide protein synthesis inhibition counterscreen; max response, %; 300,000 compounds, 12% hits; AID 2314; in the data active = max response mostly above about 13%, no sharp cut-off; inactive = mostly below about 14%; note: read at 38.3 µM for the half of the compounds with a filed dose; 0% is about no effect
# Pf growth 96h = P. falciparum growth inhibition at 96 hours; AID 504834; P. falciparum luciferase reporter growth, 96 h; 320,000 compounds, 6.9% hits; Potency, µM (highest dose often 28.7 µM), for the others: at the top dose activity change, negative = inhibition, usual class: inhibitors; note: potency is the fitted concentration of half-maximal effect; % is set by controls: 0 for no effect and ±100 for the full control effect
#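 Cell-based qHTS: luciferase-tagged P. falciparum in erythrocytes (2% hematocrit, 0.05% parasitemia final) incubated with compounds for 96 hours, 37 C, 5% CO2; luciferase detection reagent then added and luminescence measured.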
# Shiga inhibitor = blocks Shiga toxin action in Vero cells; inhibition, % at 38.7 µM; Vero cells, Shiga toxin protein synthesis inhibition reporter; 290,000 compounds, 9.2% hits; in the data active = inhibition mostly above about 28%, no sharp cut-off; inactive = mostly below about 43%; note: 0% is about no effect
# AMA1 RON2 block = disrupts binding of P. falciparum AMA1 to RON2; AlphaScreen AMA1-biotinylated RON2 peptide binding; Potency, µM (highest dose often 58.2 µM), without a hit: top-dose activity change, negative = inhibition, usual class: inhibitors; 360,000 compounds, 0.2% hits;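 note: potency is the fitted concentration of half-maximal effect; 0% = vehicle wells and -100% = peptide control; nearly all actives have a fitted effect of over 45% in size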
#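 AMA1 (3D7) with his tag at 25 nM final met compounds first, then biotinylated RON2 peptide at 25 nM; detection used donor plus acceptor beads, 10 µg/mL apiece, read by AlphaScreen after 30 min at room temperature.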
# Pf growth 48h = P. falciparum growth inhibition at 48 hours (one generation); P. falciparum luciferase growth in erythrocytes, 48 h; Potency, µM (titrated, usually from 28.7 µM), for inactives: at the highest dose activity change, negative = inhibition, actives largely listed as inhibitors; 310,000 compounds, 5.9% hits; AID 504832; note: potency is the fitted concentration of half-maximal effect; % is set by controls: 0 for no effect and ±100 for the full control effect
#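 Here the parasites carry a stable luciferase gene and grow inside erythrocytes in Albumax-based RPMI medium with compound for one erythrocytic cycle. Activity is scored as loss of luminescent signal.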
# * hit, by the source's call; i = inactive; ? = inconclusive; nt = no result given; ! = not confirmed by another sample; [ ] = dose if it differs, or a comment. Sampled rows, rich in hits. Any-hit rate of the full collection: about 21%. Unless noted, calls come from the whole dose curve; as a rule, active = well fitted curve in the direction sought with a large enough effect; inconclusive = small, poorly fitted or top-dose-only effect, or another doubt; inactive = no such curve, though single readings can be large; an effect the other way counts as inactive or inconclusive.
SMILES,HCV inhibitor,Cycloheximide cs,Pf growth 96h,Shiga inhibitor,AMA1 RON2 block,Pf growth 48h
CC(=O)Nc1ccc2nc(NC(=O)COc3ccccc3)sc2c1,30%,15,78%,25,24%,10%
Cc1nn(C)c(C)c1NC(=O)CN1CCC(O)(c2ccc3c(c2)OCO3)CC1,-2%,2,10µM*,-7,13%,11%
OCC1(Cc2ccc(Cl)cc2)CCN(CC2CC=CCC2)CC1 (stereo not drawn),?,-2,49%,-21,-4%,6.6µM*
CCC(NC(=O)c1cc(COc2c(F)cccc2F)on1)c1ccncc1 (stereo not drawn),nt,15,-8%,-1,-11%,12%
CCOc1ccsc1C(=O)O,3.2µM*,-1,30%,3,-4%,-5%
COc1cccc2sc(Nc3nc4ccc(NC(C)=O)cc4s3)nc12,4.5µM*,22*,?,44*,43%,?
O=C(CN1CCCC1)N1CCCc2ccccc21,-1%,1,19µM*,2,-10%,-9%
CC(=O)N1CCN(c2ncnc3ccccc23)CC1,20%,-2,-28%,-12,-1%,14%
C=CCn1c(SCc2c(C)noc2C)nc2sc3c(c2c1=O)CCCCC3,?,-3,nt,-7,-10%,1.9µM*
CCn1ccnc1CN1CCCC(C(=O)c2cccc(C(F)(F)F)c2)C1 (stereo not drawn),-28%,-2,13%,-10,38%,9.3µM*
CC(C)c1ccc(C(=O)NC(=S)Nc2ccc3[nH]c(=O)[nH]c3c2)cc1,?,-2,32%,5,29%,-23%
O=[N+]([O-])c1ccccc1/C=N\N1CCN(c2ccccc2)CC1,-8%,36*,21%,61*,22µM*,37%
COC(=O)CCCC1=CC2=CC(=O)C(C)(OC(=O)c3cccs3)C(=O)C2=CN1CCc1c[nH]c2ccccc12 (stereo not drawn),7%,-2,10µM*,1,-8%,8.3µM*
COc1ccc(C(=O)Nc2ccc3c(c2)OCCO3)cc1[N+](=O)[O-],-20%,18*,?,31*,-7%,70%
COc1ccc(C(=O)C2CCCN(Cc3c(F)ccc(F)c3F)C2)c(OC)c1 (stereo not drawn),?,-2,-22%,-15,-10%,?
Cc1nn(-c2ccc(C(F)(F)F)cn2)c(C)c1Oc1ccccc1O,-21%,23*,8.3µM*,61,-3%,nt
O=C(c1ccccc1)N1CCC(c2nc(-c3ccc(S(=O)(=O)N4CCOCC4)cc3)no2)CC1,-27%,-2,?,-8,-3%,?
CS(=O)(=O)c1ccc(Cl)c(NC(=O)c2ccc(-n3cncn3)c([N+](=O)[O-])c2)c1,nt,nt,nt,nt,-5%,nt
Cc1nc(-c2ccccn2)sc1C(=O)Nc1ccc(F)cc1F,6%,31*,?,59*,6%,5%
CCOC(=O)C1=C(C)Nc2nc3ccccc3n2C1c1ccc(O)cc1 (stereo not drawn),9%,-1,11%,11,-18%,-22%
CC1CC(C)CN(S(=O)(=O)c2ccc(NC(=O)C3CSC4(C)CCC(=O)N34)cc2)C1 (stereo not drawn),?,nt,9.3µM*,nt,-15%,?
Clc1ccc(-n2cc(-c3ccc(Br)cc3)[n+]3c2CCCCC3)cc1,-3%,1,?,7,-9%,?
O=C(NCCCCN1CCN(c2cccc(Cl)c2Cl)CC1)c1ccc2c(c1)Cc1ccccc1-2,nt,12,nt,-1,nt,nt
Cc1nc2cc(NC(=O)N3CCN(c4ccccn4)CC3)ccc2o1,?,13,nt,14,-1%,-25%
COc1ccc(Cl)cc1CC1(C)C(=O)Nc2c(Cl)cccc21 (stereo not drawn),nt,nt,nt,nt,-1%,nt
SMILES,HCV inhibitor,Cycloheximide cs,Pf growth 96h,Shiga inhibitor,AMA1 RON2 block,Pf growth 48h
O=C(NC1CCCCC1)c1nc(-c2c(F)cccc2F)oc1-c1ccccc1,nt,nt,nt,nt,-1%,nt
NC(=O)C(=O)N/N=C/c1c2ccccc2cc2ccccc12,?,18,?,3,51%,12%
COc1ccc(C(O)P(=O)(OC(C)C)OC(C)C)c(OC)c1 (stereo not drawn),16%,-1,1%,-4,-4%,0%
O=C(NC12CC3CC(CC(C3)C1)C2)c1ccc(N2CCNCC2)c([N+](=O)[O-])c1,?,-3,?,-10,-2%,5.2µM*
CCOC(=O)c1sc(Nc2nc3cc4c(cc3s2)OCO4)cc1C,?,43*,9.3µM*,82*,7%[11.6 µM],8.3µM*
CC(OC(=O)CSc1ccc([N+](=O)[O-])cc1)C(=O)NC1CC1 (stereo not drawn),5%,nt,-25%,nt,-1%[11.6 µM],?
CCN1C(=O)[C@H]2[C@@H](c3ccc(-c4ccc(OC)cc4)cc3)N3CCC[C@@]3(C(=O)OC)[C@H]2C1=O,?,nt,?,nt,-12%,13µM*
CCc1ccccc1NC(=S)N(CCOC)C(C)c1ccco1 (stereo not drawn),-4%,-5,-2%,-4,7%,?
COC(=O)C1=C(c2ccc(-c3ccccc3)c(F)c2)C[C@@H]2CC[C@H]1N2C(=O)NCCOc1ccccc1,13µM*,nt,?,nt,-4%,3.3µM*
CC(=O)n1cc(N(C(=O)CCl)c2ccccc2)c2ccccc21,1µM*,0,?,-20,-3%,?
Nc1nc(SCc2ccc3c(c2)OCO3)n[nH]1,2%,21,29%,12,-15%,12%
Cc1cc(C(=O)COc2ccccc2Cl)c(C)n1-c1ccc2c(c1)OCO2,-24%,53*,8.3µM*,93*,-23%,?
O=C(CCN1C(=O)C2C3CCC(C3)C2C1=O)Nc1ccc(F)cc1 (stereo not drawn),-6%,1,32%,-4,10%,2%
O=C(NCCO)Nc1ccc2nc(-c3ccco3)c(-c3ccco3)nc2c1,nt,-5,-18%,6,nt,9%
CC[C@@H](C(=O)[C@@H](C)[C@@H](O)[C@H](C)[C@@H]1O[C@@H]([C@@H](CC)C(=O)O)CC[C@@H]1C)[C@H]1O[C@]2(C=C[C@@H](O)[C@]3(CC[C@@](C)([C@H]4CC[C@](O)(CC)[C@H](C)O4)O3)O2)[C@H](C)C[C@@H]1C,0.35µM*,nt,nt,nt,-6%,nt
COc1ccc(C(=O)C[n+]2ccc3c(c2)nnn3-c2ccccc2)cc1,?,3,272%,-6,-4%,?
CCN(c1cccc(C)c1)S(=O)(=O)c1ccc2c(c1)N(C(C)=O)CCS2,11µM*,-2,9%,-11,-5%,-17%
Cc1nc(-c2ccccn2)sc1C(=O)Nc1ccc(F)cc1,4%,19*,0%,5,-15%,0%
COc1cccc(N2CCN(Cc3nc4scc(-c5ccccc5)c4c(=O)[nH]3)CC2)c1,13µM*,-5,?,-15,25%[2.32 µM],-10%
CC1(C)NC(=O)N(c2ccc([N+](=O)[O-])c(C(F)(F)F)c2)C1=O,?,nt,7%,nt,-1%,7%
Cc1cc(Br)ccc1NC(=O)CN(C)C(=O)C1CCN(c2ncnc3sc(C)c(C)c23)CC1,10µM*,nt,nt,nt,-15%,nt
Cc1cccc(NC(=O)CC(C)(C)C)c1,6%,1,-1%,-5,39%,13%
FC(F)(F)c1cccc(Cn2nnnc2-c2ccc(Cl)cc2)c1,-4%,-2,8.3µM*,8,9%,?
COc1cc(/C=N/NC(=O)Nc2cccc3nsnc23)cc(OC)c1OC,?,-2,312%,17,-9%,?
O=C(Nc1ccc(Cl)cc1)N1CCC(c2nc(-c3cccs3)no2)CC1,?,24*,37%,49*,1%,21%
